Laboratory results: PubChem BioAssay (EPA / NIEHS)
Several values for one entry are separate records, joined by “and”; a condition that tells them apart may be missing. Equal entries are not always repeated. Results filed as inconclusive are left out. Where a structure was tested more than once in an assay, its records may differ in their call. Activity calls are given as the source filed them. How the source made its calls, unless noted: active means hit-call score of the fitted dose curve at least 0.9, where 1 is the maximum; inactive means score below 0.9.

Legend:
[1] = CCTE_Shafer_MEA_acute_burst_percentage_mean: CCTE's Neural Acute Assay for Percentage of Spikes in a Burst, Shafer Lab (AID 2284017);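 on AC50: curve fitted for loss of signal so potency reflects decreased burst percentage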
Method in brief: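 Compounds were tested at 0.03-40 uM on primary rat cortical neuron networks grown over microelectrodes, with at least three wells per compound. Spontaneous firing was recorded for 40 min before and 40 min after dosing, and the change in burst percentage was computed per well.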

[2] = CCTE_Shafer_MEA_acute_per_network_burst_spike_number_std: CCTE's Neural Acute Assay for Standard Deviation of Number of Spikes in a Network Burst, Shafer Lab (AID 2284020);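 further: fitted for decrease in spike-number SD versus DMSO so actives lower it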
Method in brief: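 Rat cortical cultures, DIV 13/15, 37 C; 20-min stabilisation, 40-min baseline, compound 0.03-40 uM, 40-min re-record. Spikes detected at 8x rms noise (300-5000 Hz band-pass). Readout: % change from baseline in per-burst spike-number SD.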

[3] = CCTE_Shafer_MEA_acute_per_network_burst_electrodes_number_mean: CCTE's Neural Acute Assay for Mean Number of Electrodes in a Network Burst, Shafer Lab (AID 2284021);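 further: curves fitted for decreases only so hits reduce electrodes per burst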
Method in brief: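 Cultures of rat cortex neurons were exposed on DIV 13 or 15 to compounds at 0.03-40 uM in at least three wells each. Activity over 40 min before and 40 min after exposure at 37 C gave the percent change in electrodes per network burst.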

[4] = CCTE_Shafer_MEA_acute_network_burst_percentage: CCTE's Neural Acute Assay for Percentage of Network Bursts, Shafer Lab (AID 2284022);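 further: curves fitted for loss so actives lower network burst percentage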
Method in brief: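 Cortical neurons from rat were grown over microelectrode arrays and used on day 13 or 15 in vitro. Wells with at least 10 active electrodes received test chemical at 0.03-40 uM. Activity during 40 min of exposure was compared with the preceding 40-min baseline.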

[5] = CCTE_Shafer_MEA_acute_cross_correlation_area: CCTE's Neural Acute Assay for Area of Cross Correlation, Shafer Lab (AID 2284024);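 further: area under pooled inter-electrode spike cross-correlation near zero lag as percent change from own baseline; curves fitted for loss of cross-correlation area so actives lower synchrony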
Method in brief: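 Acute exposure of mature rat cortical networks (day 13 or 15 post-plating) to 0.03-40 uM compound. Spontaneous spiking on MEA, 40 min pre- and post-dose at 37 C.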

[6] = CCTE_Shafer_MEA_acute_cross_correlation_HWHM: CCTE's Neural Acute Assay for Cross Correlation at Half Width at Half Maximum, Shafer Lab (AID 2284026);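 further: percent change per well from pre-dose baseline in spike cross-correlogram half width; hits are a decrease in cross-correlogram half width relative to DMSO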
Method in brief: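 Primary cortex (rat), MEA, DIV 13/15; compound 0.03-40 uM; 40 min pre + 40 min post at 37 C; spike threshold 8x rms; wells need ≥10 active electrodes; endpoint = % change in cross-correlogram HWHM vs baseline, DMSO negative control.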

[7] = CCTE_Shafer_MEA_acute_synchrony_index: CCTE's Neural Acute Assay for Synchrony, Shafer Lab (AID 2284027);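 further: network synchrony index of spontaneous spiking in primary rat cortical neurons on MEAs; fitted for loss of signal so actives lower synchrony relative to DMSO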
Method in brief: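 Plates equilibrated 20 min at 37 C, baseline recorded 40 min, compound (0.03-40 uM) added, then 40 min more recorded. Cells: primary rat cortical neurons, DIV 13 or 15. Per-well synchrony index change analysed in negative direction against DMSO.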

[8] = CCTE_Shafer_MEA_dev_per_burst_spike_percent: CCTE's Neural Network Formation Assay for Percent of Spikes in a Burst, Shafer Lab (AID 2284032);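 on AC50: fitted as a decrease in burst spike percentage below DMSO baseline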
Method in brief: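 Value is trapezoidal AUC over recordings on days 5, 7, 9 and 12 of the well-mean fraction of spikes falling in single-electrode bursts; rat cortical cultures exposed continuously from plating, treatment renewed DIV 5 and 9, fitted downward against DMSO.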

[9] = target: Estrogen receptor (Homo sapiens) (UniProt P03372); assay: CCTE_Deisenroth_AIME_384WELL_LUC_Active: CCTE's 384-well Estrogen Receptor Transactivation Assay with AIME metabolic competence (ERTA luciferase; metabolism positive), Deisenroth Lab (AID 2284030; active means hit-call score of the fitted dose curve at least 0.9, where 1 is the maximum)
Method in brief: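 In this metabolism-positive format, a 2-hour exposure to alginate-immobilized rat S9 precedes a 24 hour luciferase transactivation readout in VM7Luc4E2 cells. Dosing spans 10 concentrations from 0.002 to 200 uM.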

[10] = CCTE_Deisenroth_AIME_384WELL_CTox_Active: Cytotoxicity Assessment (CTOX) in CCTE's 384-well Estrogen Receptor Transactivation Assay with AIME metabolic competence (metabolism positive), Deisenroth Lab (AID 2284037; active means hit-call score of the fitted dose curve at least 0.9, where 1 is the maximum;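 further: chemicals first conditioned 2 h by alginate-bound induced rat liver S9 before cells; activity means signal loss indicating cell death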)
Method in brief: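 Chemicals pre-incubated 2 hours with alginate-immobilised phenobarbital/beta-naphthoflavone-induced male Sprague Dawley rat liver S9, then conditioned medium applied 24 hour to VM7Luc4E2 cells. Viability by fluorogenic protease substrate; 10-point series 0.002 - 200 uM.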

Measured: AC50

Sequence of Estrogen receptor (Homo sapiens) (P03372 whole entry, looked up): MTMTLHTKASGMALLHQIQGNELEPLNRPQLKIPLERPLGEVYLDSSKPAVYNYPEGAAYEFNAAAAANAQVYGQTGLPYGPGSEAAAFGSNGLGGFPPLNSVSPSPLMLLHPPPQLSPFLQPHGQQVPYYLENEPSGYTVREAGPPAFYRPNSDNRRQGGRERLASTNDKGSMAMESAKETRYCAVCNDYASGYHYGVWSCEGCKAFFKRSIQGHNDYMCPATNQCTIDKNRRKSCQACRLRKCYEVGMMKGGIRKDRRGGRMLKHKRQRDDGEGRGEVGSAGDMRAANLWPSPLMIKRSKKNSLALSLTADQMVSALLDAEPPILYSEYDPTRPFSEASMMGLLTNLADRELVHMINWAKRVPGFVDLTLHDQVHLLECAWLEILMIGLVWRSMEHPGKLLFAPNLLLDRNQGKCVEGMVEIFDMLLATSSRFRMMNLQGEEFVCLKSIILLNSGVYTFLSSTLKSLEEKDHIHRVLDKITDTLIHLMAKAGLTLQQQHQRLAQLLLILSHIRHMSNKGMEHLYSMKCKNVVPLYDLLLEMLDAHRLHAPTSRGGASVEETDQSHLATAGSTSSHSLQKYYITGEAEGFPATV

C[Si](Cn1cncn1)(c1ccc(F)cc1)c1ccc(F)cc1
active: [1] 15.4 µM | [4] 20 µM | [5] 1.67 µM | [6] 34.5 µM | [7] 4.26 µM
inactive: [2] | [3] | [8]

CSC1=N[C@@](C)(c2ccccc2)C(=O)N1Nc1ccccc1
active: [1] 20 µM and 24.4 µM | [2] 30.8 µM | [4] 22.1 µM | [6] 29.8 µM and 18.1 µM | [7] 20 µM and 22.8 µM
inactive: [2] | [3] | [4] | [5] | [8]

FC(F)C(F)(F)OCC(Cn1cncn1)c1ccc(Cl)cc1Cl (configuration not stated)
active: [6] 23.8 µM
not listed: [8] | [9] | [10]
inactive: all other assays above

CCOP(=S)(OCC)SCCSCC
active: [3] 2.98 µM | [6] 8.93 µM
not listed: [9] | [10]
inactive: all other assays above

O=[N+]([O-])c1cc(C(F)(F)F)c(Cl)c([N+](=O)[O-])c1Nc1ncc(C(F)(F)F)cc1Cl
inactive: [9]
active: [1] 0.678 µM | [2] 0.465 µM | [3] 0.481 µM | [4] 1.13 µM | [5] 0.263 µM | [6] 5.3 µM | [7] 0.481 µM | [8] 0.669 µM | [10] 100 µM

CCc1cnc(C2=NC(C)(C(C)C)C(=O)N2)c(C(=O)O)c1 (configuration not stated)
not listed: [8] | [9] | [10]
inactive: all other assays above

CN1COCN(Cc2cnc(Cl)s2)C1=N[N+](=O)[O-]
not listed: [9] | [10]
inactive: all other assays above

Cc1ccn2nc(S(=O)(=O)Nc3c(F)cccc3F)nc2n1
not listed: [8] | [9] | [10]
inactive: all other assays above

CCCOCC(=Nc1ccc(Cl)cc1C(F)(F)F)n1ccnc1
inactive: [3] | [4]
active: [1] 2.71 µM | [2] 4.42 µM | [5] 0.44 µM | [6] 1.6 µM | [7] 2.69 µM

CN(C)[C@@H]1C(=O)C(C(N)=O)=C(O)[C@@]2(O)C(=O)C3=C(O)c4c(O)cccc4[C@@](C)(O)[C@H]3[C@H](O)[C@@H]12
active: [8] 50 µM
not listed: [9]
inactive: all other assays above

C#CCC1=C(C)C(OC(=O)C2C(C=C(C)C)C2(C)C)CC1=O (configuration not stated)
inactive: [5] | [6] | [10]
active: [1] 12.7 µM | [2] 19.9 µM | [3] 5.78 µM | [4] 14.6 µM | [7] 17.8 µM | [8] 9.95 µM

CC(C)=CC1C(C(=O)OCN2C(=O)C3=C(CCCC3)C2=O)C1(C)C (configuration not stated)
active: [1] 20 µM | [6] 28.6 µM | [7] 25.1 µM
not listed: [9] | [10]
inactive: all other assays above

CC[C@H](C)[C@H]1O[C@]2(C=C[C@@H]1C)C[C@@H]1C[C@@H](C/C=C(\C)[C@@H](O[C@H]3C[C@H](OC)[C@@H](O[C@H]4C[C@H](OC)[C@@H](NC)[C@H](C)O4)[C@H](C)O3)[C@@H](C)/C=C/C=C3\CO[C@@H]4[C@H](O)C(C)=C[C@@H](C(=O)O1)[C@]34O)O2
inactive: [5]
active: [1] 26.6 nM and 37.8 nM | [2] 23.7 nM and 1.5 µM | [3] 615 nM and 8.88 µM | [4] 43 nM and 1.55 µM | [5] 0.00626 µM | [6] 25.5 nM and 47.5 nM | [7] 37.6 nM and 751 nM | [8] 88.8 nM and 3.52 nM

COc1cc(OC)nc(Sc2cccc(Cl)c2C(=O)O)n1
not listed: [8] | [9] | [10]
inactive: all other assays above

CCOC(=O)CC(SP(=O)(OC)OC)C(=O)OCC (configuration not stated)
not listed: [9] | [10]
inactive: all other assays above

Nc1c(Cl)cc([N+](=O)[O-])cc1Cl
inactive: [5] | [6]
active: [1] 20 µM | [2] 37 µM | [3] 20 µM | [4] 26 µM | [7] 32.8 µM

CC(C)[C@H](C(=O)O[C@H](C#N)c1cccc(Oc2ccccc2)c1)c1ccc(Cl)cc1
inactive: [2] | [5]
active: [1] 0.958 µM | [3] 0.0691 µM | [4] 0.962 µM | [6] 4.36 µM | [7] 1.01 µM | [8] 5.46 µM

CN(C)NC(=O)CCC(=O)O
not listed: [8] | [9] | [10]
inactive: all other assays above

CC(=NC#N)N(C)Cc1ccc(Cl)nc1
not listed: [9] | [10]
inactive: all other assays above
